# This is a sample that favours compounds with a hit; in the whole collection about 2.9% have one here.
# DRD3 agonist – D3 dopamine receptor (human) agonism | max activation, % | P35462 | AID 652048 | 410,000 compounds, 0.58% hits | D3R DiscoveRx beta-arrestin cells, luminescence, 90 min; in the data active means max activation above about 30%; further: 0% is about no effect
#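 Agonist-mode cell screen: cells plated at 1500/well and incubated overnight at 37 °C, then exposed to library compounds for 90 min at 37 °C. Detection reagent was added for 30–60 min at room temperature, and luminescence was read.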
# TSHR antag – blocks TSH signaling through the human TSH receptor. P16473. TSHR-expressing cells, TSH-stimulated cAMP HTRF, 2 h; stronger effect = lower value. activity change, negative = inhibition, % at 11.5 µM. 330,000 compounds, 0.2% hits. AID 504810;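 active means activity change below a set negative limit, meaning inhibition stronger than a set level, cut at about -70% in these data; inconclusive means activity change between two set negative limits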; further: on the % scale 0 is the no-effect control and ±100 the full control effect
#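 Read-out is FRET at 665 nm (cryptate excitation 337 nm) from a cryptate-tagged anti-cAMP antibody, competed by cell cAMP against cAMP-d2. Compounds are tested on freshly harvested TSHR cells challenged with 4nM TSH (EC80) for 2 hours at 37 deg C.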
# B2AR arrestin – recruits beta-arrestin to the human beta2-adrenergic receptor | P07550 | beta-arrestin recruitment to beta2AR, cell-based reporter | Potency, µM (series often up to 46.1 µM), for the others: at the highest dose activation, usual class: activators | 330,000 compounds, 0.02% hits; active means well fitted activation curve with a large enough effect; inconclusive means small, poorly fitted or top-dose-only effect;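 further: potency means the concentration at half of the fitted maximal effect; 0% = DMSO controls and full agonism = EC100 isoproterenol or metaproterenol; nearly all actives have a fitted effect of over 65% in size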
# Target sequence (P07550 whole entry, looked up): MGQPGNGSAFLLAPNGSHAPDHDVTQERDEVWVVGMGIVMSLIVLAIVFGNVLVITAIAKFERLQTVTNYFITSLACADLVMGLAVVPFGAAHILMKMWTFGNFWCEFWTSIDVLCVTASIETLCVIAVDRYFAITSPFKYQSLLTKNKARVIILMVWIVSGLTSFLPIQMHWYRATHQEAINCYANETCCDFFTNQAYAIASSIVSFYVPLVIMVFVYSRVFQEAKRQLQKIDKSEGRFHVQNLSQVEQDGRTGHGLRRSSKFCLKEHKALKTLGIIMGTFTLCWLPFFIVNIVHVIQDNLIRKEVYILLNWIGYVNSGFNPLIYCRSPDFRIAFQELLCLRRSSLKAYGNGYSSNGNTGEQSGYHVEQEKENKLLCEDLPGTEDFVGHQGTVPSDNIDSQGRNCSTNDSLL
# D3 antag – blocks the human D3 dopamine receptor; P35462; D3R cells, DiscoveRx beta-arrestin luminescence, antagonist mode; stronger effect = lower value; max response, negative = inhibition, %; 360,000 compounds, 2.5% hits; AID 652054; in the data active means max response below about -50%; inconclusive means no clear call, values can overlap the other calls; further: on the % scale 0 is the no-effect control and ±100 the full control effect
#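 Cells expressing the human receptor were seeded at 1500 cells/well, incubated overnight at 37 degrees C in 5% CO2, then exposed to library compounds with dopamine controls for 90 minutes at 37 degrees C before luminescent detection.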
# * hit, by the source's call; ? = inconclusive; / = no result given.
SMILES,DRD3 agonist,TSHR antag,B2AR arrestin,D3 antag
CCN1CCC[C@H]1CNC(=O)c1c(O)c(Cl)cc(Cl)c1OC,-94,-17,0%,-117*
CCCN1CCN(CCCNC(=O)c2cc3c(s2)-c2ccccc2OC3)CC1,-22,-72*,0%,?
CSc1cccc(CN2CCN(Cc3ccccc3)C(CCO)C2)c1 (stereo not given),0,8,4%,-54*
COc1ccc(OCCCN2CCc3ccccc3C2)cc1,-19,1,0%,-109*
O=C(C1CCC(CNS(=O)(=O)c2cccs2)CC1)N1CCN(c2ccc(F)cc2)CC1 (stereo not given),45*,-9,0%,138
Cc1ccc(S(=O)(=O)NCCc2csc3nc(-c4ccccc4C)nn23)cc1,-17,/,/,/
Oc1nc(Nc2ccc(F)cc2)sc1/C=C1\C=Nc2ccccc21,-2,-24,0%,-11
CCn1c(SCc2ccc(F)cc2Cl)nc(=O)c2c(C(=O)OC)cc(C3CC3)nc21,0,/,/,/
COc1ccccc1OCCCCN1CCN(C(c2ccccc2)c2ccccc2)CC1,-34,31,0%,-84*
Cc1cc(N2CCN(C)CC2)nc2ccc(NC(=S)NCCN3CCc4ccccc4C3)cc12,-20,4,-1%,-76*
O=C(Cn1c(-c2cccs2)cc2ccccc21)N1CCN(c2ccc(F)cc2)CC1,7,/,/,/
COc1cc2c(cc1OC)CN(CCOc1ccc(Br)cc1)CC2,-2,-2,0%,-100*
CC(=O)NC(C)CCc1ccccc1 (stereo not given),-6,-9,0%,-24
COC(=O)CN1C(c2cccc(Cl)c2)=Nc2ccc(Cl)cc2C1c1ccccc1 (stereo not given),-6,-7,-1%,-5
COc1cc(OC)c(OC)cc1CN1CCCC(C(=O)c2ccccc2SC)C1 (stereo not given),-7,1,-1%,-61*
Cc1c(N2C(=O)CS/C2=N\N=C\c2ccccc2O)c(=O)n(-c2ccccc2)n1C,39*,-12,0%,10
O=C(Nc1ccc(S(=O)(=O)N2CCOCC2)cc1)c1ccc(CN2CCc3ccccc3C2)cc1,-11,-20,0%,-54*
CN(C)C(CNC(=O)c1ccc(NC(=O)c2cccs2)cc1)c1ccccc1 (stereo not given),-6,15,0%,-11
COc1ccc(OCC(=O)N2CCc3ccccc3C2)cc1,-4,7,0%,-19
CC(C)=CC1C=C(C)C(C)C2C(=O)NNC(=O)C12 (stereo not given),2,-25,0%,-97*
Cn1c(CCNC(=O)c2ccc(Cl)c(Cl)c2)nnc1SCc1ccc(Cl)c(Cl)c1,0,-4,-2%,-53*
O=C1C2C3C=CC(CC3)C2C(=O)N1/N=C/c1ccccc1O (stereo not given),2,1,0%,-65*
CCOc1ccc(NC(=O)CSc2nc3c(oc4ccccc43)c(=O)n2-c2cc(C)cc(C)c2)cc1,5,/,/,/
Cc1ccc2cc(NC(=O)C3(C)CCN(C)C3)ccc2n1 (stereo not given),8,/,/,0
C#CCOCCOCCOCCNc1nc(N2CCN(C(=O)[C@H]([C@@H](C)CC)n3cc([C@@H](N)Cc4ccc(O)cc4)nn3)CC2)nc(N2CCN(C(=O)[C@H](Cc3cc4ccccc4[nH]3)n3cc([C@@H](N)CC(C)C)nn3)CC2)n1,-10,23,0%,-50*
SMILES,DRD3 agonist,TSHR antag,B2AR arrestin,D3 antag
COc1ccc(CC(=O)N2CCc3cc(OC)c(OC)cc3C2)cc1,5,-1,-1%,3
CCc1cccc(NC(=O)C(NS(=O)(=O)c2ccc3nc(C)sc3c2)C(C)C)c1 (stereo not given),9,/,/,/
COc1ccc(NC(=O)Cn2c(=O)n(Cc3nc(-c4ccccc4)no3)c(=O)c3cc4c(cc32)OCO4)c(OC)c1,-7,/,/,/
O=C(Nc1ccccc1)OCC1CCCN2CCCCC12 (stereo not given),-14,-5,0%,-53*
CN(C)c1ccc(C(CNC(=O)c2ccccc2Cl)N2CCCC2)cc1 (stereo not given),-7,/,/,/
CC(C)c1ccc(NC(=O)CSC2=Nc3ccccc3C3=NC(CCC(=O)NCc4ccco4)C(=O)N23)cc1 (stereo not given),8,/,/,/
COc1cccc(NC(=O)c2ccc(CN3CCN(c4ccccc4)CC3)cc2)c1,3,-39,0%,-18
O=C(O)c1ccc2c(c1)C(=O)N([C@H](Cc1ccc3ccccc3c1)C(=O)O)C2=O,/,9,-1%,/
COc1cc(OC)cc(C(=O)Oc2c(CN3CCOCC3)cc(Cl)c3cccnc23)c1,-22,-10,4µM*,-64*
Cc1nc(SCC(=O)Nc2ccccc2F)[nH]c(=O)c1Cc1ccccc1,3,/,/,/
Cc1cccc(C(=O)O[C@H]2[C@H](Cc3ccccc3)NS(=O)(=O)[C@H]3CC4C=C[C@]23O4)c1,12,1,0%,4
CC(=O)/C(N=Nc1ccc(SC(F)F)cc1)=C(\C)O,1,13,0%,-59*
Cc1ccc(O)c(N)c1,-63,9,-1%,-105*
CCOC(=O)Cc1ccc(Nc2nc(NCc3ccccc3)nc3ccsc23)cc1,12,/,/,96
O=C(COc1ccc(/C=N/NC(=O)c2ccncc2)cc1)Nc1cccc([N+](=O)[O-])c1,-16,2,0%,?
O=C(NNC1=Nc2ccccc2SC1)c1cccc([N+](=O)[O-])c1,-12,5,0%,-61*
COc1cc(/C=C/c2ccc3c(Br)cc(Br)c(O)c3n2)ccc1O,-27,3,?,-91*
CC12CCC(C(=O)N(CCCCN3CCN(Cc4ccccc4)CC3)C1=O)C2(C)C (stereo not given),-11,4,0%,-74*
CCn1cc([N+](=O)[O-])c(C(=O)N2CCCC2)n1,32*,-5,0%,11
O=S1(=O)CC(N2CCC(Cc3ccccc3)CC2)CN1C1CCCCC1 (stereo not given),-9,/,/,-78*
Cn1c(-c2ccc(F)cc2)cnc1NCc1ccc(F)cc1,-3,9,0%,?
CCCCCCn1c(CN2CCN(Cc3ccccc3)CC2)nc2c1c(=O)n(C)c(=O)n2C,-1,-7,0%,-52*
Fc1ccccc1COc1ccc(Br)cc1CNCc1ccncc1,-12,/,0%,-68*
CCNC(=O)C1CCCN(c2nn3cc(-c4ccc(C)cc4)nc3s2)C1 (stereo not given),-8,/,/,/
CCOc1ccccc1NC(=O)Cn1c(=O)n(-c2ccc(C)c(C)c2)c(=O)c2oc3ccccc3c21,6,/,/,/
SMILES,DRD3 agonist,TSHR antag,B2AR arrestin,D3 antag
CC(C)(C)C(=O)OCC(=O)[C@H]1CC[C@H]2[C@@H]3CCC4=CC(=O)CC[C@]4(C)[C@H]3CC[C@]12C,-5,/,/,/
OC(CN1CCN(c2ccccc2)CC1)c1ccc2c(c1)CCN2 (stereo not given),44*,37,0%,-28
CCCc1[nH][nH]c(=O)c1C(c1ccc(Br)cc1)C(C#N)C#N (stereo not given),-11,25,0%,0
CCOC(=O)c1cc(-c2ccccc2)n(CC(=O)NCc2ccccc2OC)c1C,-2,/,/,/
Fc1ccc(CN2CCN(C(c3ccccc3)c3ccccc3)CC2)cc1,-23,2,-1%,-82*
COc1ccc(NC(=O)c2ncoc2-c2ccco2)cc1Cl,-5,/,/,/
O=C(NC1CCN(C(=O)NCc2ccccc2)CC1)c1cccc(F)c1,3,0,0%,3
O=C(CCCN1C(=O)c2cccc3cccc(c23)C1=O)N1CCN(c2ccccc2O)CC1,-7,-34,0%,3

# Source: PubChem BioAssay (National Center for Advancing Translational Sciences (NCATS))
